Experiments:
Test in all cases: PBM; 200 nM protein, PBS
Details in all cases: dsDNA, one strand shown
HOXB9 [1] = target: HOXB9 (Homo sapiens, UniProt P17482 171-250, T197M)
HOXC9 [2] = target: HOXC9 (Homo sapiens, UniProt P31274 178-260, K195R)
HOXC10 [3] = target: HOXC10 (Homo sapiens, UniProt Q9NYD6 254-340)
HOXB9 [4] = target: HOXB9 (Homo sapiens, UniProt P17482 171-250)
HOXC9 [5] = target: HOXC9 (Homo sapiens, UniProt P31274 178-260)
ALX3 [6] = target: ALX3 (Homo sapiens, UniProt O95076 139-225, N203Q)
HOXD13 [7] = target: HOXD13 (Homo sapiens, UniProt P35453 263-343, T313R)
HOXC9 [8] = target: HOXC9 (Homo sapiens, UniProt P31274 178-260, R193K)
HOXD13 [9] = target: HOXD13 (Homo sapiens, UniProt P35453 263-343)
HOXC10 [10] = target: HOXC10 (Homo sapiens, UniProt Q9NYD6 254-340, K271E)
ALX3 [11] = target: ALX3 (Homo sapiens, UniProt O95076 139-225)
HOXD13 [12] = target: HOXD13 (Homo sapiens, UniProt P35453 263-343, T313A)
HOXB9 [13] = target: HOXB9 (Homo sapiens, UniProt P17482 171-250, R186Q)
HOXC9 [14] = target: HOXC9 (Homo sapiens, UniProt P31274 178-260, R222W)
HOXA2 [15] = target: HOXA2 (Homo sapiens, UniProt O43364 129-215, R185T)
HOXA2 [16] = target: HOXA2 (Homo sapiens, UniProt O43364 129-215, R185K)
HOXA2 [17] = target: HOXA2 (Homo sapiens, UniProt O43364 129-215, Y150S)
HOXA2 [18] = target: HOXA2 (Homo sapiens, UniProt O43364 129-215)
HOXA2 (Homo sapiens, UniProt O43364 129-215), sequence (O43364 129-215): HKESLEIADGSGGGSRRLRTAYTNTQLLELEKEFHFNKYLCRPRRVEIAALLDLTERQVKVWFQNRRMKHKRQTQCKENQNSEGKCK

HOXB9 (Homo sapiens, UniProt P17482 171-250, R186Q), sequence (P17482 171-250 R186Q): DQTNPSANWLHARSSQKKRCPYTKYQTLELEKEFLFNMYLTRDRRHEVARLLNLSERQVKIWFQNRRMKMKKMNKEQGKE
HOXD13 (Homo sapiens, UniProt P35453 263-343, T313A), sequence (P35453 263-343 T313A): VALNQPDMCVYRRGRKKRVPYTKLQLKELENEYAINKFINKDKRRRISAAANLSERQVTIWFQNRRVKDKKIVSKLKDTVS
HOXD13 (Homo sapiens, UniProt P35453 263-343, T313R), sequence (P35453 263-343 T313R): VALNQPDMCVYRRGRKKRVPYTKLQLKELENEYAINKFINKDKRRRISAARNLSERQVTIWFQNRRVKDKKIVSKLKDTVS
HOXC9 (Homo sapiens, UniProt P31274 178-260, R193K), sequence (P31274 178-260 R193K): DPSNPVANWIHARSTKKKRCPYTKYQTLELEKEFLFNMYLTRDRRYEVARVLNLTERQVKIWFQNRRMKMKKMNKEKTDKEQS
HOXC10 (Homo sapiens, UniProt Q9NYD6 254-340, K271E), sequence (Q9NYD6 254-340 K271E): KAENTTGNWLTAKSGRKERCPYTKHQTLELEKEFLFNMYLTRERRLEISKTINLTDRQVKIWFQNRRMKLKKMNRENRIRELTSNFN
HOXC9 (Homo sapiens, UniProt P31274 178-260, R222W), sequence (P31274 178-260 R222W): as the sequence (P31274 178-260 R193K) above, with K16R, R45W counted along it
HOXB9 (Homo sapiens, UniProt P17482 171-250, T197M), sequence (P17482 171-250 T197M): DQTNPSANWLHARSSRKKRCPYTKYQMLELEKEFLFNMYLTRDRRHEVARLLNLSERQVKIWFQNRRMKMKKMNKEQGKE
HOXC9 (Homo sapiens, UniProt P31274 178-260), sequence (P31274 178-260): as the sequence (P31274 178-260 R193K) above, with K16R counted along it
HOXD13 (Homo sapiens, UniProt P35453 263-343), sequence (P35453 263-343): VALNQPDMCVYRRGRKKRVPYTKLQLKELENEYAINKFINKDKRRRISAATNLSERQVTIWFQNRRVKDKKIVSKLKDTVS
HOXC9 (Homo sapiens, UniProt P31274 178-260, K195R), sequence (P31274 178-260 K195R): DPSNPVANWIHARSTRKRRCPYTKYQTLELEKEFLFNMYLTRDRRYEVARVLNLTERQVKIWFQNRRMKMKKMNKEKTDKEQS
HOXC10 (Homo sapiens, UniProt Q9NYD6 254-340), sequence (Q9NYD6 254-340): as the sequence (Q9NYD6 254-340 K271E) above, with E18K counted along it
HOXB9 (Homo sapiens, UniProt P17482 171-250), sequence (P17482 171-250): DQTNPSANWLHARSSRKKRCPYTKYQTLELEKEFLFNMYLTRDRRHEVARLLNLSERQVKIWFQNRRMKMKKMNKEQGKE
HOXA2 (Homo sapiens, UniProt O43364 129-215, R185K), sequence (O43364 129-215 R185K): as the sequence (O43364 129-215) above, with R57K counted along it
HOXA2 (Homo sapiens, UniProt O43364 129-215, R185T), sequence (O43364 129-215 R185T): as the sequence (O43364 129-215) above, with R57T counted along it
HOXA2 (Homo sapiens, UniProt O43364 129-215, Y150S), sequence (O43364 129-215 Y150S): as the sequence (O43364 129-215) above, with Y22S counted along it
ALX3 (Homo sapiens, UniProt O95076 139-225, N203Q), sequence (O95076 139-225 N203Q): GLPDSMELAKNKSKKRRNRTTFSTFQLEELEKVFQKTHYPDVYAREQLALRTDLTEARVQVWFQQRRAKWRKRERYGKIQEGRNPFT
ALX3 (Homo sapiens, UniProt O95076 139-225), sequence (O95076 139-225): as the sequence (O95076 139-225 N203Q) above, with Q65N counted along it

Sequence | binding signal (HOXB9 [1]) | binding signal (HOXC9 [2]) | binding signal (HOXC10 [3]) | binding signal (HOXB9 [4]) | binding signal (HOXC9 [5]) | binding signal (ALX3 [6]) | binding signal (HOXD13 [7]) | binding signal (HOXC9 [8]) | binding signal (HOXD13 [9]) | binding signal (HOXC10 [10]) | binding signal (ALX3 [11]) | binding signal (HOXD13 [12]) | binding signal (HOXB9 [13]) | binding signal (HOXC9 [14]) | binding signal (HOXA2 [15]) | binding signal (HOXA2 [16]) | binding signal (HOXA2 [17]) | binding signal (HOXA2 [18])
CCATAAAA | 10 upbm affinity estimate (log intensity, higher = more binding, comparable within an allelic series) | 13.3 upbm affinity estimate (log intensity, higher = more binding, comparable within an allelic series) | 13 upbm affinity estimate (log intensity, higher = more binding, comparable within an allelic series) | 12.8 upbm affinity estimate (log intensity, higher = more binding, comparable within an allelic series) | 13.4 upbm affinity estimate (log intensity, higher = more binding, comparable within an allelic series) | 8.22 upbm affinity estimate (log intensity, higher = more binding, comparable within an allelic series) | 11 upbm affinity estimate (log intensity, higher = more binding, comparable within an allelic series) | 13.3 upbm affinity estimate (log intensity, higher = more binding, comparable within an allelic series) | 12.3 upbm affinity estimate (log intensity, higher = more binding, comparable within an allelic series) | 12.5 upbm affinity estimate (log intensity, higher = more binding, comparable within an allelic series) | 8.99 upbm affinity estimate (log intensity, higher = more binding, comparable within an allelic series) | 12 upbm affinity estimate (log intensity, higher = more binding, comparable within an allelic series) | 12.5 upbm affinity estimate (log intensity, higher = more binding, comparable within an allelic series) | 11.6 upbm affinity estimate (log intensity, higher = more binding, comparable within an allelic series) |  |  |  | 
TCATAAAA | 9.93 upbm affinity estimate (log intensity, higher = more binding, comparable within an allelic series) | 13 upbm affinity estimate (log intensity, higher = more binding, comparable within an allelic series) | 12.8 upbm affinity estimate (log intensity, higher = more binding, comparable within an allelic series) | 12.4 upbm affinity estimate (log intensity, higher = more binding, comparable within an allelic series) | 13.1 upbm affinity estimate (log intensity, higher = more binding, comparable within an allelic series) |  | 11 upbm affinity estimate (log intensity, higher = more binding, comparable within an allelic series) | 12.9 upbm affinity estimate (log intensity, higher = more binding, comparable within an allelic series) | 12.2 upbm affinity estimate (log intensity, higher = more binding, comparable within an allelic series) | 12.3 upbm affinity estimate (log intensity, higher = more binding, comparable within an allelic series) |  | 11.9 upbm affinity estimate (log intensity, higher = more binding, comparable within an allelic series) | 12.1 upbm affinity estimate (log intensity, higher = more binding, comparable within an allelic series) | 11.3 upbm affinity estimate (log intensity, higher = more binding, comparable within an allelic series) |  |  |  | 
ATCATAAA | 9.69 upbm affinity estimate (log intensity, higher = more binding, comparable within an allelic series) | 12.7 upbm affinity estimate (log intensity, higher = more binding, comparable within an allelic series) | 12.5 upbm affinity estimate (log intensity, higher = more binding, comparable within an allelic series) | 11.9 upbm affinity estimate (log intensity, higher = more binding, comparable within an allelic series) | 12.8 upbm affinity estimate (log intensity, higher = more binding, comparable within an allelic series) |  | 10.8 upbm affinity estimate (log intensity, higher = more binding, comparable within an allelic series) | 12.7 upbm affinity estimate (log intensity, higher = more binding, comparable within an allelic series) | 11.8 upbm affinity estimate (log intensity, higher = more binding, comparable within an allelic series) | 11.8 upbm affinity estimate (log intensity, higher = more binding, comparable within an allelic series) |  | 11.8 upbm affinity estimate (log intensity, higher = more binding, comparable within an allelic series) | 11.7 upbm affinity estimate (log intensity, higher = more binding, comparable within an allelic series) | 10.9 upbm affinity estimate (log intensity, higher = more binding, comparable within an allelic series) |  |  |  | 
ACTATAAA | 9.75 upbm affinity estimate (log intensity, higher = more binding, comparable within an allelic series) | 12.4 upbm affinity estimate (log intensity, higher = more binding, comparable within an allelic series) | 12.1 upbm affinity estimate (log intensity, higher = more binding, comparable within an allelic series) | 11.7 upbm affinity estimate (log intensity, higher = more binding, comparable within an allelic series) | 12.6 upbm affinity estimate (log intensity, higher = more binding, comparable within an allelic series) |  | 10.9 upbm affinity estimate (log intensity, higher = more binding, comparable within an allelic series) | 12.5 upbm affinity estimate (log intensity, higher = more binding, comparable within an allelic series) | 12 upbm affinity estimate (log intensity, higher = more binding, comparable within an allelic series) | 11.4 upbm affinity estimate (log intensity, higher = more binding, comparable within an allelic series) |  | 11.8 upbm affinity estimate (log intensity, higher = more binding, comparable within an allelic series) | 11.4 upbm affinity estimate (log intensity, higher = more binding, comparable within an allelic series) | 11 upbm affinity estimate (log intensity, higher = more binding, comparable within an allelic series) |  |  |  | 
CGCCACCG | 8.56 upbm affinity estimate (log intensity, higher = more binding, comparable within an allelic series) | 9.67 upbm affinity estimate (log intensity, higher = more binding, comparable within an allelic series) |  | 8.3 upbm affinity estimate (log intensity, higher = more binding, comparable within an allelic series) | 9.81 upbm affinity estimate (log intensity, higher = more binding, comparable within an allelic series) |  | 9.57 upbm affinity estimate (log intensity, higher = more binding, comparable within an allelic series) | 9.64 upbm affinity estimate (log intensity, higher = more binding, comparable within an allelic series) | 9.56 upbm affinity estimate (log intensity, higher = more binding, comparable within an allelic series) |  |  | 9.65 upbm affinity estimate (log intensity, higher = more binding, comparable within an allelic series) | 8.46 upbm affinity estimate (log intensity, higher = more binding, comparable within an allelic series) | 9.73 upbm affinity estimate (log intensity, higher = more binding, comparable within an allelic series) | 7.25 upbm affinity estimate (log intensity, higher = more binding, comparable within an allelic series) | 10.5 upbm affinity estimate (log intensity, higher = more binding, comparable within an allelic series) | 10.7 upbm affinity estimate (log intensity, higher = more binding, comparable within an allelic series) | 7.41 upbm affinity estimate (log intensity, higher = more binding, comparable within an allelic series)
